Compound activity from PubChem BioAssay.
Rows were chosen to be rich in hits. Some 8.1% of all compounds tested hit in one or more screens of this group.
MCF10A rerep: induces DNA re-replication in MCF 10a normal breast cells; 350,000 tested, 2.9% active; Potency, µM (highest dose often 46.1 µM), without a hit: at the highest dose activity, positive = re-replication, hits mostly activators; MCF 10A DNA re-replication, Hoechst nuclear intensity, 48 h; also: % of control where 0% means no effect; nearly all actives have a fitted effect of over 50% in size
KB-V1 MDR tox: kills drug-selected multidrug resistant KB-V1 cells; KB-V1 MDR cells viability, CellTiter-Glo, 72 h; Potency, µM (top dose mostly 46.1 µM), most hits filed as cytotoxic; 400,000 tested, 3.4% active; also: % is scaled to controls: 0 for no effect and ±100 for the full control effect; nearly all actives have a fitted effect of over 60% in size
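Cells of the MDR subline KB-V1 are plated, dosed with compound at multiple concentrations, and incubated 72 h at 37 degrees C; CellTiter-Glo is then added and luminescence read after 10 min.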
SW480 rerep: DNA re-replication induction in SW480 cells. SW480 DNA re-replication, Hoechst DNA content imaging, 48 h. 340,000 tested, 1.8% active. AID 624297. Potency, µM (titrated, usually from 46.1 µM), for inactives: top-dose re-replication activation, hits mostly activators; also: % of control where 0% means no effect; nearly all actives have a fitted effect of over 55% in size
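Per well, 250 cells were exposed to pinned compound for 48 hr. Nuclear DNA was visualised with Hoechst (40 min, 37 C) and total object intensity recorded by fluorescence scanning.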
ELG1 repair inh: inhibitors of ELG1-dependent DNA repair in HEK293T cells | HEK293T ELG1-luciferase reporter, luminescence, 16 h; DNA damage induced by 5-fluorouridine | Potency, µM (series often up to 46.1 µM), for the others: top-dose activity change, negative = inhibition, actives largely listed as inhibitors | 330,000 tested, 2.3% active | AID 504467; also: % is scaled to controls: 0 for no effect and ±100 for the full control effect; nearly all actives have a fitted effect of over 55% in size
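Cells (2,000 per well) received 5-fluorouridine plus test compound or DMSO and were incubated 16 hr at 37 °C, 5% CO2. Luciferase activity was read by luminescence 30 min after ONE-Glo addition; signal suppression marked inhibition of damage-induced ELG1 function.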
KB-3-1 tox: kills parental KB-3-1 adenocarcinoma cells | KB-3-1 viability, CellTiter-Glo ATP luminescence, 72 h | Potency, µM (series often up to 46.1 µM), actives largely listed as cytotoxic | 400,000 tested, 1.4% active | AID 1347075; also: % is scaled to controls: 0 for no effect and ±100 for the full control effect; nearly all actives have a fitted effect of over 60% in size
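Cytotoxicity measured as CellTiter-Glo luminescence after 72 h at 37 C. Compound titrations were pinned onto drug-naive KB-3-1 parental adenocarcinoma cells grown in DMEM with 10% FBS, and normalized data fitted to concentration-response curves.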
Active calls of the source: *; i = inactive; ? = inconclusive; · = not tested or not shown. Calls follow the shape of the dose curve; as a rule, active = well fitted curve in the direction sought with a large enough effect; inconclusive = small, poorly fitted or top-dose-only effect, or another doubt; inactive = no such curve, though single readings can be large; an effect the other way counts as inactive or inconclusive. Potency is read from the fitted curve at half-maximal effect.

SMILES	MCF10A rerep	KB-V1 MDR tox	SW480 rerep	ELG1 repair inh	KB-3-1 tox
CCCc1nc2c3ccccc3ccn2c1Cc1cccc(F)c1	·	i	·	·	i
CCCS(=O)(=O)NC(=O)C1(C)CCCN(C(=O)c2ccc3ccccc3n2)C1 (stereo not given)	·	i	·	·	i
Cc1ccc(S(=O)(=O)N(C)c2ccc(OCC(=O)Nc3cccc(-n4cnnn4)c3C)cc2)cc1	0%	?	-9%	23µM*	i
Cc1ccc(S(N)(=O)=O)cc1NC(=O)c1c(-c2c(Cl)cccc2Cl)noc1C	·	i	·	·	i
Cc1nn(C(C)C(=O)NCc2cccs2)c(C)c1[N+](=O)[O-] (stereo not given)	-2%	i	-27%	9%	i
COc1ccc(C2CC(c3ccccc3OC(C)=O)=NN2C(C)=O)cc1 (stereo not given)	9%	?	16µM*	0%	?
CCOC(=S)SCc1cn2ccc(C)cc2n1	16µM*	i	4%	8%	i
CCn1nc(C)cc1C(=O)Sc1cccc(Cl)c1	23µM*	i	0%	11%	i
Cc1ccccc1NC(=O)c1sc2nc(N3CCOCC3)c3c(c2c1N)CCCC3	?	i	-7%	?	i
O=C(N/N=C/c1ccc(Cl)cc1Cl)c1n[nH]c2c1CCCC2	?	?	?	?	5.2µM*
CCCCCCn1nc(C(=O)Nc2nc3c(s2)CCCC3)c2ccccc2c1=O	?	i	-5%	?	i
CCCOP(=O)(OCCC)c1c([N+](=O)[O-])cc(C(F)(F)F)cc1[N+](=O)[O-]	?	?	18µM*	0%	?
CCn1c(SCC(=O)N/N=C/C(C)=C\c2ccco2)nnc1-c1ccccc1	?	i	-3%	-3%	i
CCn1c(N2CCN(CC(=O)c3ccc(OC)cc3)CC2)nc2ccccc21	1%	i	11%	-7%	i
CCc1ccc(NC(=O)CSc2nc3ccccc3c(=O)n2CCCC(=O)N2CCCC2)cc1	?	2.9µM*	?	?	?
COc1ccc(C2=NN(C(=O)/C=C/c3ccccc3)C(c3ccccc3)C2)c(OC(C)=O)c1 (stereo not given)	?	2.9µM*	3%	?	?
Cc1cccc(C)c1NC(=O)c1cc2sccc2n1Cc1ccc(F)cc1	·	i	·	·	i
O=C1CCCC2=C1C1(CCCCC1)N=C(Nc1nc3ccccc3s1)N2	10µM*	i	15%	·	i
O=C(COc1ccccc1-c1ccccc1)N/N=C/c1cccc2ccccc12	0.46µM*	0.92µM*	?	-4%	1.3µM*
CCCOc1cccc(C(=O)NCCNC(=O)c2ccco2)c1	-2%	?	-3%	-2%	i
COc1ccc(-c2cc(-c3nnc(COC(=O)c4ccc(O)cc4)o3)c3ccccc3n2)cc1OC	?	?	?	?	i
CCN(CC)S(=O)(=O)c1ccc(OC)c(NC(=O)C(C)Oc2ccc3c(C)cc(=O)oc3c2)c1 (stereo not given)	2%	?	0%	21µM*	i
CC1CCc2ccccc2N1CC(=O)Nc1cccc(S(=O)(=O)N2CCCC2)c1 (stereo not given)	?	?	?	-14%	?
CCOc1ccc(-n2nc3ccc(N)cc3n2)cc1	18µM*	i	?	?	i
CS(=O)(=O)c1ccc2nc(NC(=O)c3cc(-c4ccccc4)nn3-c3ccccc3)sc2c1	9%	i	0%	7.3µM*	i
SMILES	MCF10A rerep	KB-V1 MDR tox	SW480 rerep	ELG1 repair inh	KB-3-1 tox
CCCc1nc2ccccc2c(C(=O)OC(C)C(=O)NCc2ccc3c(c2)OCO3)c1CC (stereo not given)	?	?	?	21µM*	?
Cc1nc(-n2nnc3ccccc32)c2c3c(sc2n1)CCCC3	?	13µM*	0%	?	?
Cc1ccc(-c2nnn(CC(=O)N(Cc3ccccc3)C(C(=O)NC3CCCC3)c3ccncc3)n2)o1 (stereo not given)	?	21µM*	0%	-4%	i
CCCCN1CCCc2cc(CN(CCCN3CCOCC3)C(=O)Nc3ccc(OCC)cc3)ccc21	·	i	·	·	i
CC1CN(c2ccc([N+](=O)[O-])cc2C#N)CC(C)O1 (stereo not given)	0%	?	13%	?	i
CCCCn1c(SCCN2CCCCC2)nc2c1c(=O)n(C)c(=O)n2C	·	i	·	·	i
NC(=S)N/N=C1\CCSc2ccc(Cl)cc21	-2%	?	18µM*	?	i
CCCC(=O)OCc1cnc(C)c2oc(=O)c(C(=O)Nc3ccc(F)cc3C)cc12	·	i	·	·	i
COC(=O)C1=CN(c2ccc(F)cc2)C(N)=C(C#N)C1c1ccc(-c2ccccc2)cc1 (stereo not given)	·	16µM*	·	·	?
Cn1c(=O)oc2cc(S(=O)(=O)N3CCCC(C(=O)N4CCN(c5cccc(Cl)c5)CC4)C3)ccc21 (stereo not given)	·	i	·	·	21µM*
Cc1ccc(N=CC2=C(O)CC(c3ccco3)CC2=O)cc1 (stereo not given)	8%	?	0%	4%	i
COC(=O)C1=CN(c2ccc(F)cc2)C=C(C(=O)OC)C1c1cccc(Br)c1	15µM*	?	23µM*	-16%	?
COc1ccc(-n2nnnc2-c2cccc(OC)c2)cc1	4.1µM*	1.2µM*	3.3µM*	29%	1µM*
Cn1nc([N+](=O)[O-])nc1S(C)(=O)=O	5.8µM*	?	9.2µM*	?	?
CC[C@]1(C(=O)OC)[C@H]2C(=O)N(Cc3ccccc3)C(=O)[C@H]2[C@H]2CN=C(SCC3CC3)N21	18%	i	10%	14%	i
Cc1cccc(C(=O)Nc2ccc(C(=O)N/N=C/c3ccc4c(c3)OCO4)cc2)c1	19%	?	4%	8%	?
COC(=O)c1c(-c2ccc(F)cc2)csc1NC(=O)C1CCCO1 (stereo not given)	?	?	?	1%	i
O=C(N/N=C/c1ccc([N+](=O)[O-])cc1)c1cccc2cc[nH]c12	4%	i	-190%	8%	i
COc1ccc(N2CCN(C(=O)CCNS(=O)(=O)c3cccs3)CC2)cc1	-1%	i	-2%	-15%	i
Cc1ccc(OCc2nnc(SCC(=O)O)n2-c2ccccc2)cc1	3%	i	-3%	·	i
O=C(CN1CCN(c2cccc(C(F)(F)F)c2)CC1)N(C1CCCC1)C1CCS(=O)(=O)C1 (stereo not given)	6%	21µM*	-4%	-4%	i
O=C(CCC(=O)Nc1ccc(Br)cc1)N/N=C/c1cc([N+](=O)[O-])ccc1O	?	i	?	9.2µM*	?
